# Compound activity as filed in PubChem.
# A selection: hits, their analogues and other compounds. The true share with any hit is near 8%.
# SARS PLpro yeast: inhibitors of SARS-CoV papain-like protease in yeast; S. cerevisiae expressing SARS-CoV PLpro, growth rescue; Potency, µM (series often up to 32.9 µM), without a hit: top-dose activity, positive = growth rescue, actives largely listed as activators; hit rate 0.19% among 330,000; AID 485353; calls by dose curve; further: potency means the concentration at half of the fitted maximal effect; 0% is about no effect; nearly all actives have a fitted effect of over 55% in size
# HCMV antiviral: inhibitors of human cytomegalovirus | HFF cells, HCMV-luciferase reporter, 72 h; hits give low values | activity change, negative = inhibition, % at 57.5 µM | hit rate 4.5% among 410,000 | AID 1259415; in the data active means activity change below about -60%; inconclusive means no clear call, values can overlap the other calls; inactive means above about -39%; further: on the % scale 0 is the no-effect control and ±100 the full control effect
#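 Luciferase read-out from HCMV-luciferase-infected HFFs (MOI 1 PFU/cell) 72 h post infection at 37C; compounds added after 16 h cell attachment; activity normalized between buffer-only basal and Salinomycin (10uM) inhibitor controls.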
# Lassa entry inh: Lassa virus entry inhibition; Lassa virus pseudotype entry inhibition, cell reporter; Potency, µM (highest dose often 37.9 µM), for the others: at the top dose activity change, negative = inhibition, usual class: inhibitors; hit rate 1.2% among 300,000; AID 540256; calls by dose curve; tested in HEK293 cells; further: potency means the concentration at half of the fitted maximal effect; on the % scale 0 is the no-effect control and ±100 the full control effect; nearly all actives have a fitted effect of over 50% in size
# MARV entry inh: blocks Marburg virus binding to or entry into cells. Marburg virus pseudotyped entry inhibition, cell reporter. Potency, µM (titrated, usually from 37.8 µM), for inactives: top-dose activity change, negative = inhibition, hits mostly inhibitors. hit rate 1.8% among 300,000. AID 540276; calls by dose curve; tested in HEK293 cells; further: potency means the concentration at half of the fitted maximal effect; on the % scale 0 is the no-effect control and ±100 the full control effect
# HCV inhibitor: inhibitors of hepatitis C virus infection | Huh7.5.1 HCVcc-Cre infection, luciferase reporter, 44 h | Potency, µM (titrated, usually from 41.8 µM), without a hit: at the top dose activity change, negative = inhibition, most hits filed as inhibitors | hit rate 3.4% among 340,000 | AID 651820; active means well fitted inhibition curve with a large enough effect; inconclusive means small, poorly fitted or top-dose-only effect, or another doubt; inactive means no such curve, though single readings can be large or run the other way; further: potency means the concentration at half of the fitted maximal effect; on the % scale 0 is the no-effect control and ±100 the full control effect
#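 Cells seeded at 1,000/well and cultured 4 h, then compounds added followed by HCVcc-Cre virus (~0.5 moi). After 44 h further culture, luciferase substrate was added, plates held 15 min at room temperature, and luminescence read for 15 sec.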
# FMDV antiviral: blocks foot and mouth disease virus. FMDV antiviral cell-based qHTS. Potency, µM (top dose mostly 57.9 µM), inactives show at the top dose activity change, negative = inhibition, usual class: inhibitors. hit rate 1.2% among 410,000. AID 1159524; calls by dose curve; tested in HEK293T cells; further: read-out not given here; potency means the concentration at half of the fitted maximal effect; on the % scale 0 is the no-effect control and ±100 the full control effect; nearly all actives have a fitted effect of over 45% in size
# * hit, by the source's call; ? = inconclusive; nt = no result shown; [ ] = dose if it differs, or a comment.
SMILES,SARS PLpro yeast,HCMV antiviral,Lassa entry inh,MARV entry inh,HCV inhibitor,FMDV antiviral
O=C(CCl)N(Cc1ccccc1)c1ccccc1,1%,-98*,?,16µM*,5µM*,22µM*
O=C(Nc1ccc(O)cc1)c1cc2ccccc2c(=O)s1,-1%,-71*,-2%,?,?,74%
O=C(COc1ccc(S(=O)(=O)N2CCOCC2)cc1Cl)NC1CCCCC1,-1%,8,-20%,3%,13%,-8%
Cc1ccc(Cl)cc1NC(=O)c1sc2nc(-c3ccccc3)cn2c1C,nt,-63*,13%[46.1 µM],nt,nt,-10%
O=C(Nc1nc2ccccc2[nH]1)c1ccc(S(=O)(=O)N2CCOCC2)cc1,0%,2,nt,nt,28%,14%
COC(=O)C[C@H]1c2ccccc2C2=C(C[C@@H](C)[C@H]3C(=O)NC(=O)[C@@H]23)N1C(=O)OC,nt,nt,nt,3%[14.2 µM],nt,nt
O=C1CC(c2ccc(OCCCCCOc3ccc(C4CC(=O)NC4=O)cc3)cc2)C(=O)N1 (stereo not drawn),-1%,-25,?,?,?,28µM*
CN(C)CCCOc1ccc(C(C)(C)c2ccccc2)cc1,6%,-33,?,13µM*,11µM*,-15%
CO[C@@H]1CN(C)C(=O)c2ccc(NC(=O)C3CCCC3)cc2OC[C@@H](C)N(Cc2ccc(F)cc2)C[C@H]1C,nt,-63*,nt,nt,nt,-14%
COc1ccc(Cl)cc1C(=O)O/N=C(\N)c1ccncc1,-1%,40,-4%,5%,22µM*,10%
O=C(CSc1nnc(-c2ccco2)c(-c2ccco2)n1)Nc1ccccc1,-1%,60,-11%,-3%,?,-10%
CC1=CC(C)(C)Nc2ccc(OC(=O)CN3C(=O)CCC3=O)cc21,1%,-94*,?,?,11µM*,nt
O=C(NC(=O)N1CCCc2ccccc21)c1ccccc1,-3%,14,-11%,4%[46.1 µM],-7%,42%
O=[N+]([O-])c1cc(Br)c(Nc2ccccc2)c([N+](=O)[O-])c1,-13%,-85*,nt,nt,?,?
Cc1ccc(OCc2ccc(C(=O)NCc3cccnc3)cc2)cc1C,-1%,-72*,7.9µM*,8.9µM*,?,-16%
CCOc1ccccc1-c1noc(CSc2nnc(-c3ccncc3)n2-c2ccc(F)cc2)n1,nt,-4,?,?,nt,-20%
O=C(CCSc1ccc(Cl)cc1)c1ccco1,-1%,-64*,nt,nt,?,-12%
O=C(NCC(c1cccs1)N1CCOCC1)c1cn(-c2ccccc2)nc1-c1ccc(Cl)cc1 (stereo not drawn),3%,nt,-25%,10µM*,?,-3%
Clc1cccc(CSc2nnc(C3CCNCC3)o2)c1,nt,-13,19%[46.1 µM],-26%[46.1 µM],nt,17%
CCOC(=O)c1nn(-c2cccc(Cl)c2)c2nc(Nc3ccccc3)cc(=O)n12,5%,-18,2%,22%,-20%,0%
CN(C)CCCN(Cc1cc2cc3c(cc2[nH]c1=O)OCO3)C(=S)Nc1cccc(Cl)c1,0%,?,?,?,10µM*,-28%
COc1cc(C2C(=O)N(C3CCCCC3)CC(=O)N2CCc2ccccc2)ccc1OC(C)C (stereo not drawn),nt,-23,-12%[46.1 µM],nt,nt,-17%
Cc1ncc2c(c1CNC(=O)/C=C/c1cccs1)CCN(C(=O)c1c(C)noc1C)C2,nt,nt,nt,nt,nt,-5%
COc1ccc(-c2ccc(CCC(=O)O)n2CC(=O)Nc2cccc(C(F)(F)F)c2)cc1,nt,-1,?,-8%[46.1 µM],nt,0%
CS(=O)(=O)N1CCN=C1SCc1cccc(F)c1,-3%,-30,nt,nt,10%,3%
SMILES,SARS PLpro yeast,HCMV antiviral,Lassa entry inh,MARV entry inh,HCV inhibitor,FMDV antiviral
Cc1ccccc1C(=O)N1CCCCC1CCN1CCCCC1 (stereo not drawn),nt,-20,4%[46.1 µM],-1%[46.1 µM],nt,-9%
C/C(=N\Nc1cccc([N+](=O)[O-])c1)c1cc(F)ccc1O,0%,-27,nt,nt,10µM*,21%
CCCCN(C)C(=O)c1cc2cc3ccc(OC)cc3nc2s1,-12%,50,?,10µM*,11µM*,-51%
COc1cc2cc(CN(Cc3cccs3)C(=S)Nc3ccc(C)cc3)c(=O)[nH]c2cc1OC,-14%,-69*,4.6µM*,?,-32%,0%
COC(=O)c1ccc(CN2CCC3(CCC(CNC(=O)c4ccco4)O3)CC2)cc1 (stereo not drawn),nt,nt,nt,nt,nt,3%
O=[N+]([O-])c1cnn(-c2nc(-c3cccs3)cc(C(F)(F)F)n2)c1,-2%,-99*,-16%[46.1 µM],6%[46.1 µM],-27%,-20%
NCCOc1ccccc1-c1ccccc1,1%,24,-20%,-13%,4%,-6%
